{"source": "PubChem BioAssay (NCI)", "note": "Several values for one entry are separate records, joined by “and”; a condition that tells them apart may be missing. Equal entries are not always repeated. This is part of a sample that, as a whole, favours compounds with a hit. Of some 83,000 tested, about 20% had one in any assay.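 Results are percent growth after 48 hours of single-concentration exposure. 100 means growth as in untreated cells, lower positive values show inhibition; negative values down to -100 show cell death.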 Values without a mark were called inactive. Activity calls are given as the source filed them. Rule for the calls: active = growth percent below 10; inactive = the rest.", "data": [{"tested_on": "MDA-MB-468 breast", "assay": "NCI-60 one-dose screen, 48 h (100 = growth as untreated, 0 = no growth, -100 = all killed)", "conditions": "10 µM unless noted", "values": [{"smiles": "C#CC1(O)CCC2(C)C(CCC3C4CCC(=O)C4(C)CCC32)C1", "note": "(stereo not given)", "growth": "86.3%"}, {"smiles": "Cn1cnnc1[S-].[Au+].c1ccc([PH+](c2ccccc2)c2ccccc2)cc1", "growth": "-49.1% (active)"}, {"smiles": "CC(/C=N/N=C(N)N)=N/N=C(N)N", "growth": "93.9%"}, {"smiles": "COC(=O)[C@H]1[C@@H](O)[C@@]2(O)c3c(OC)cc(OC)cc3O[C@@]2(c2ccc(OC)cc2)[C@@H]1c1ccccc1", "growth": "-16.5% (active)"}, {"smiles": "O=S(=O)(Cl)c1ccccc1", "note": "(tested in a mixture with another compound)", "growth": "98.6%"}, {"smiles": "CC[C@@H]1[C@@H](C)O[C@@](O)([C@@H](C)[C@H](O)[C@H](C)[C@H]2OC(=O)/C=C/C=C/[C@H](C)[C@@H]([C@@H](C)[C@@H](O)[C@H](C)[C@@]3(O)C[C@@H](O[C@H]4C[C@@H](O)[C@H](O)C(C)O4)[C@H](CC)[C@@H](C)O3)OC(=O)/C=C/C=C/[C@@H]2C)C[C@H]1O[C@@H]1C[C@@H](O)[C@H](O)C(C)O1", "note": "(stereo not given in full)", "growth": "-83.6% (active)"}, {"smiles": "Oc1ccc2c3c1O[C@H]1c4[nH]c5ccccc5c4C[C@@]4(O)C(C2)N(CC2CC2)CC[C@]314", "growth": "90.5%"}, {"smiles": "C/C(=C\\c1ccn(-c2ccc(N)c(C(F)(F)F)c2)n1)[C@@H]1C[C@@H]2O[C@]2(C)CCC[C@H](C)[C@H](O)[C@@H](C)C(=O)C(C)(C)[C@@H](O)CC(=O)O1", "growth": "4.12% (active)"}, {"smiles": "Cc1c(C)c(N)c(C)c(C)c1N", "growth": "61.7%"}, {"smiles": "C=NCC#N", "growth": "105% and 108%"}]}]}
